# According to ChEMBL document CHEMBL1961873, “Compounds: GSK PKIS; Assays: Nanosyn kinase panel” (2012):
# Where “and” joins values, the source holds several entries; their conditions need not be identical. Identical values can stand only once.
# Biological target: Serine/threonine-protein kinase MRCK alpha (Homo sapiens) (UniProt Q5VT25)
# Settings: at 0.1 µM
# 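Also: each inhibition figure is a mean value.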
# Sequence of Serine/threonine-protein kinase MRCK alpha (Homo sapiens) (Q5VT25 whole entry): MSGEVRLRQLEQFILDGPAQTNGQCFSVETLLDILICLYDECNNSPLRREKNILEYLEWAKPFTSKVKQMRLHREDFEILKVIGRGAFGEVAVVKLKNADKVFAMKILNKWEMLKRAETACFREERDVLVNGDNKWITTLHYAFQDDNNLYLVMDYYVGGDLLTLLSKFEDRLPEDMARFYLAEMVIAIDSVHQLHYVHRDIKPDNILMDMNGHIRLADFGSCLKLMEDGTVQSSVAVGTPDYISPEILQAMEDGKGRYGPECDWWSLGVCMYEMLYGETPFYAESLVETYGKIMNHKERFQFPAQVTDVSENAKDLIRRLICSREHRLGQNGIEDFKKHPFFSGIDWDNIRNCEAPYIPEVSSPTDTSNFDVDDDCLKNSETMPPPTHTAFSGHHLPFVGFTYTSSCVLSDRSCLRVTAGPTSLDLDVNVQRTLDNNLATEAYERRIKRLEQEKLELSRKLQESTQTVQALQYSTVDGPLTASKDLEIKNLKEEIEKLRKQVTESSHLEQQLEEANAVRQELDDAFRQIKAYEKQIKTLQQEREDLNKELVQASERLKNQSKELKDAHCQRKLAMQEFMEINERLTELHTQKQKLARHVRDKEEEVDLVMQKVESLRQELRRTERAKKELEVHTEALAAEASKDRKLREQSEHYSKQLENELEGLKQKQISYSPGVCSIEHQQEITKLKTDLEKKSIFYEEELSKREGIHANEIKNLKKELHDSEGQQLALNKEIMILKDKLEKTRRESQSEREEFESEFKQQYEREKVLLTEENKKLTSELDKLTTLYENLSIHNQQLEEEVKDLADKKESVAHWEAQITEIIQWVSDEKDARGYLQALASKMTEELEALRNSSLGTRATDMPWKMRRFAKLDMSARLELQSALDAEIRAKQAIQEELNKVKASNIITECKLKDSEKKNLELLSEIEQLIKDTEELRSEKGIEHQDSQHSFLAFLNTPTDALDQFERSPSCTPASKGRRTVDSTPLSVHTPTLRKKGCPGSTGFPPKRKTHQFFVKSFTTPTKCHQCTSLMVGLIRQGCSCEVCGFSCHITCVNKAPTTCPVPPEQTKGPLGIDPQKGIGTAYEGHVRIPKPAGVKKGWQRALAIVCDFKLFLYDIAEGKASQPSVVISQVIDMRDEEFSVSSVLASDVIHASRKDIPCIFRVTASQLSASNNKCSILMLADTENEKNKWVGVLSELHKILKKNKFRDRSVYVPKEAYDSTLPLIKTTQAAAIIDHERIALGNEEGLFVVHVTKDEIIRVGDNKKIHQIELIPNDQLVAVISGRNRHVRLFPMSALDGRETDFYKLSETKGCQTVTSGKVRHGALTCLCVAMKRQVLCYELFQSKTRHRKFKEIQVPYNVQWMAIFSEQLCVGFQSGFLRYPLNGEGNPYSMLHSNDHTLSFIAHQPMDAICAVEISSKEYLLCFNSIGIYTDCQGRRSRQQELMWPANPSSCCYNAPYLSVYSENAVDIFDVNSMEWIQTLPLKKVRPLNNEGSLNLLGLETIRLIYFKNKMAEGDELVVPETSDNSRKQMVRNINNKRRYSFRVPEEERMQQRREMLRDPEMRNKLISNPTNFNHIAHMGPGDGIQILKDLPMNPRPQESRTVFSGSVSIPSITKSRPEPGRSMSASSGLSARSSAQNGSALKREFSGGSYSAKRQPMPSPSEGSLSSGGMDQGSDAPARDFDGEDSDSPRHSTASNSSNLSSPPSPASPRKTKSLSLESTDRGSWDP
row,Compound,inhibition
1,c1cnn2ncc(-c3ccnc(NCCCN4CCOCC4)n3)c2c1,-0.89%
2,CS(=O)(=O)CCNCc1ccoc1-c1ccc2ncnc(Nc3ccc(OCc4ccccc4)cc3)c2c1,-1.71%
3,COc1ccccc1-c1cc(/C=C2\C(=O)Nc3ncc(Br)cc32)cc(Br)c1O,-0.66%
4,CN(C)CCNC(=O)Nc1ccc(N(C)c2ccnc(Nc3ccc(CS(C)(=O)=O)cc3)n2)cc1,-0.24%
5,N#Cc1cccc(Nc2ncc(-c3ccccc3)o2)c1,0.38%
6,Cc1nnc(-c2cccc(-c3ccc(C(=O)NCC4CC4)cc3)c2)o1,-0.4%
7,CCN1CCC(C(=O)Nc2n[nH]c3nnc(-c4cccc(F)c4F)cc23)CC1,-1.78%
8,FC(F)(F)CNc1nccc(-c2cnn3ncccc23)n1,-2.84%
9,c1ccc(-c2n[nH]cc2-c2ccnc(-c3ccc(OCCn4ccnc4)cc3)c2)nc1,-0.22%
10,COc1cccc(Nc2nccc(-c3cnn4ncccc34)n2)c1,0.93%
11,CS(=O)(=O)CCNCc1ccc(-c2ccc3ncnc(Nc4ccc(OCc5ccccc5)cc4)c3c2)o1,-0.82%
12,CN1CCN(Cc2ccc(-c3cc4ncnc(Nc5ccc(OCc6cccc(F)c6)c(Cl)c5)c4s3)o2)CC1,-1.39% and -0.36%
13,O=C(O[C@H]1CN[C@H](C#Cc2cc3ncnc(Nc4ccc5c(cnn5Cc5ccccc5)c4)c3s2)C1)N1CCOCC1,0.53%
14,O=C(O[C@H]1CN[C@H](C#Cc2cc3ncnc(Nc4ccc5c(ccn5Cc5cc(F)ccc5F)c4)c3s2)C1)N1CCOCC1,-0.29%
15,CS(=O)(=O)Nc1ccc(-c2ccc3c(NC(=O)C4CC4)n[nH]c3c2)cc1,-0.45%
16,O=C(Nc1n[nH]c2nnc(-c3cccnc3)cc12)C1CC1,2.61%

row,Compound,inhibition
1,COc1ccc(Nc2ncc(-c3ccccc3)o2)cc1OC,0.45%
2,COc1ccc(-c2nn3ncccc3c2-c2ccnc(Nc3ccc(F)c(F)c3)n2)cc1,0.67%
3,OCCCNc1nccc(-c2c(-c3ccc(F)cc3)nn3cc(C(F)(F)F)ccc23)n1,0.26%
4,CC1(C)CC(n2cnc(-c3ccc(F)cc3)c2-c2ccnc(N)n2)CC(C)(C)N1,0.39%
5,Cc1cc(O)cc(C)c1/C=C/c1cncc(C(N)=O)c1,0.25%
6,CN1CCC(n2cnc(-c3ccc(F)cc3)c2-c2ccnc(NCCO)n2)CC1,0.14%
7,O=C1Nc2ccccc2/C1=C1\CCc2cc(O)ccc21,0.14%
8,CC1=C(C(=O)Nc2ccc3[nH]ncc3c2)C(c2ccc(F)cc2)N=C(c2ccc(C(F)(F)F)nc2)N1 (stereo unspecified),-0.15%
9,COC(=O)Nc1nc2ccc(Oc3ccc(NC(=O)Nc4cc(C(F)(F)F)ccc4F)cc3)cc2s1,-0.38%
10,Cn1c(-c2nonc2N)nc2cnccc21,1.33%
11,CNC(=O)c1ncccc1Nc1nc(Nc2cc3c(cc2OC)CCCN3C(=O)CN(C)C)nc2[nH]ccc12,-0.11%
12,COc1c(C(N)=O)cc(-c2ccc(Cl)cc2)cc1-c1ccc(S(N)(=O)=O)cc1,5.11%
13,CS(=O)(=O)CCNCc1ccc(-c2ccc3ncnc(Nc4ccc(OCc5cccc(C(F)(F)F)c5)cc4)c3c2)o1,1.26%
14,NC(=O)c1ccc2c(-c3ccnc(NCCCO)n3)c(-c3ccc(F)cc3)nn2c1,0.04%
15,COc1cc(Nc2ncc(-c3ccccc3)o2)cc(OC)c1,-6.08%
